ERK EGF block = blocks ERK signaling stimulated by EGF; HEK293-V1b, EGF-stimulated phospho-ERK AlphaScreen; Potency, µM (highest dose often 11.5 µM), most hits filed as inhibitors; actives 0.41% (n = 130,000); further: nearly all actives have a fitted effect of over 55% in size
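V1b-HEK293, 1% FBS o/n; cpd 30 min 37C; EGF 25 nM final, 5 min; lyse 10 min; AlphaScreen beads 5 h RT. Normalized DMSO basal vs EGF max; Hill AC50.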
NPSR antagonist = antagonists of human neuropeptide S receptor cAMP signaling; Q6W5P4; AID 1461; CHO-NPSR cells, cAMP TR-FRET, antagonist mode; actives 1% (n = 220,000); Potency, µM (highest dose often 38.3 µM), most hits filed as inhibitors; further: nearly all actives have a fitted effect of over 50% in size
Target sequence (Q6W5P4 whole entry, looked up): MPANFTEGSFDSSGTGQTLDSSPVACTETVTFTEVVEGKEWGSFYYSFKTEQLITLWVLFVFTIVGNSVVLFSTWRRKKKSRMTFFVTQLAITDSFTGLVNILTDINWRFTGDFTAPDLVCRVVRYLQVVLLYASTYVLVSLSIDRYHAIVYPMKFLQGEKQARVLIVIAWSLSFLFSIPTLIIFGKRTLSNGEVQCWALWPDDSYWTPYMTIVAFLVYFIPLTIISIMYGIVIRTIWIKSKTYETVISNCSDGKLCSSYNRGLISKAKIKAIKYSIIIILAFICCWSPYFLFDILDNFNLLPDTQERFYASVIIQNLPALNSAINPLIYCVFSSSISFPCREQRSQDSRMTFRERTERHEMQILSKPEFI
Numbers stand for hits; . = inactive; ? = inconclusive; / = no result shown. Many of the other results were omitted from the sample, so hits are more common in it than they were. The call rests on the fitted dose curve; in most records, active means well fitted curve in the direction sought with a large enough effect; inconclusive means small, poorly fitted or top-dose-only effect, or another doubt; inactive means no such curve, though single readings can be large; an effect the other way counts as inactive or inconclusive.

SMILES | ERK EGF block | NPSR antagonist
COC(=O)C/C=C/[C@@H](C)[C@@H](Cc1ccccc1Br)OC | . | /
CC(C)NC(=O)/C(C#N)=C/c1ccc(N(C)C)o1 | . | 12.6µM
COc1ccc(/C=N/NC(=O)C(=O)/C=C2\NC3(CCCC3)Cc3ccccc32)cc1 | ? | .
CC(=O)N=c1sc2nc3ccccc3nc2n1N(C(C)=O)C(C)=O | / | 12.6µM
C=CCOC(=O)N[C@@H](c1ccc(Br)cc1)C(C(C)=O)C(C)=O | . | /
CC(=O)OC[C@@]12C(=O)[C@@H](O)[C@@H](C)[C@]3(C[C@@H](c4ccoc4)O[C@@H]3OC(C)=O)[C@H]1CCC[C@]21CO1 | . | /
C[C@@H]1C[C@](C)(C(=O)c2ccco2)C=C1c1ccco1 | . | /
c1ccc2c3c([nH]c2c1)[C@@H]1[C@H]2CC[C@H]([C@H]4CCCN[C@H]42)N1CC3 | . | /
O=C(CNC(=O)c1ccccc1F)OCc1nc2ccccc2s1 | . | .
O=C(CN1CCCCC1)Nc1c2c(nc3ccccc13)N(c1ccccc1)CC2 | . | 7.94µM
CC(=O)[C@@]1(O)CC[C@H]2C3CCC4=CC(=O)CC[C@]4(C)C3CC[C@@]21C (some centres not stated) | . | .
Cc1ccc(S(=O)(=O)/N=C2/C=C(Sc3ncn[nH]3)C(=O)c3ccccc32)c(C)c1 | . | .
COC(=O)c1c(NC(=O)/C=C/C(=O)O)sc(C)c1-c1ccc(C(C)C)cc1 | . | 13µM
COc1cccc(Oc2nnnn2-c2ccccc2)c1 | / | .
Cc1cc2ccccn2c1C(=O)c1cc([N+](=O)[O-])cc([N+](=O)[O-])c1 | 28µM | .
O=c1cc(-c2ccc(O)c(O)c2)oc2ccccc12 | . | /
CCc1cc[n+](C2=C([O-])c3ccccc3C(=O)/C2=N\S(=O)(=O)c2cccs2)cc1 | . | .
CC1C(=O)N(C)C(=O)c2nc[nH]c21 (configuration not stated) | . | .
CC1=NN(c2ccccc2)C(=O)/C1=C/c1cn(C)c2ccccc12 | ? | .
CCN(CC)S(=O)(=O)c1cccc(NC(=O)c2ccc(Br)cc2)c1 | 14µM | .
CCCCC(=NCCc1c(C)[nH]c2ccccc12)C1=C(O)CC(c2ccccc2)CC1=O (configuration not stated) | . | 7.9µM
CSC(SC)=C(C#N)C(=O)c1ccccc1 | 25µM | ?
N#Cc1cccc(NC(=O)N2CCCC3(CCN(C(=O)c4cnccn4)CC3)C2)c1 | . | /
CCOC(=O)C1=C(N)Oc2ccc(Br)cc2[C@@H]1[C@@H](C#N)C(=O)OCC | . | /
O=C(c1cccc(F)c1)N1CCC2(CC1)CCN(c1cccc(-c3ccccc3)c1)CC2 | . | /
SMILES | ERK EGF block | NPSR antagonist
CC1=NN(c2ccccc2)C(=O)/C1=C\c1cn(C)c2ccccc12 | 14.1µM | .
Cc1cn([C@H]2C[C@@H](N=[N+]=[N-])[C@@H](CO)O2)c(=O)[nH]c1=O | . | .
Cc1ccc(-n2c(C)cc(C3=NNC(=NC4CC4)SC3)c2C)cc1C | . | 10µM
COC(=O)N[C@@H](c1cccc(C)c1)C(C(C)=O)C(=O)OC (some centres not stated) | . | /
Cc1ccc(-n2ncc3c(N4CCCC4)ncnc32)c(C)c1 | . | .
COc1ccccc1CN1CCCC2(CCN(C(=O)c3cnccn3)CC2)C1 | . | /
O=c1c(Cl)c(Cl)cnn1Cc1ccccc1Cl | . | 6.3µM
O=C(O)c1ccc(C(=O)C(=O)c2ccccc2)cc1 | . | .
Cc1nn(-c2ccccc2)c(Cl)c1/C=C1\C(=O)N(C)C(=S)N1C | . | .
Cc1[nH]nc2c1C(c1ccc(F)cc1)C(C#N)=C(N)O2 (configuration not stated) | / | .
COc1ccc(N=Cc2sc(O)c3ccccc23)cc1 | / | 12.6µM
CCC(=O)C(C(=O)OC)[C@H](CCc1ccccc1)NC(=O)OC (some centres not stated) | . | /
CN(C)S(=O)(=O)c1cccc(-c2csc(N/N=C/c3ccco3)n2)c1 | 22.4µM | .
NCCC[C@@H](CC(=O)N[C@@H]1CCCC[C@H]1C(=O)N[C@H](CC(=O)N[C@@H](CCC(=O)O)CC(=O)O)Cc1ccccc1)NC(=O)C[C@H](Cc1ccccc1)NC(=O)[C@@H]1CCCC[C@H]1N | . | /
Cc1cc(C(=O)CSc2nc3ccccc3[nH]2)c(C)n1Cc1ccco1 | 18µM | .
CCNc1nc(NC(C)C)nc(N(C#N)CC(=O)OC)n1 | . | .
CCOC(=O)/C=C/CCC/C=C/C(=O)c1ccccc1 | . | /
C=CCSc1nc2ccccc2n1C(=O)/C=C/c1cc(OC)c(OC)c(OC)c1 | / | 2.51µM
CSc1nc2ccc(Cl)cc2[nH]1 | . | .
N#Cc1c(-c2ccccc2)nc(SCc2nc(N)nc(N3CCCCC3)n2)[nH]c1=O | / | 6.31µM
COc1ccccc1-c1c(C)nn2c(N3CCCCCC3)cc(C)nc12 | . | 10µM
O=[N+]([O-])c1ccc(Cl)c(-c2ccc(/C=N/c3c(-c4ccco4)nc4ccccn34)o2)c1 | / | .
CCn1ncc(Br)c1C(=O)Nc1ccc(C(=O)OC(C)C)cc1 | / | .
COc1ccc(-c2cc(-c3ccccc3)c(C#N)c(=S)[nH]2)cc1 | . | 12.6µM
CCOC(=O)C1CCCN(c2ccc(NC(=O)c3snc4c(=O)[nH]c(C)nc34)cc2)C1 (configuration not stated) | / | .
SMILES | ERK EGF block | NPSR antagonist
CCNc1nc(NC(C)C)nc(N(C#N)CCOc2ccc(Cl)cc2Cl)n1 | / | 10µM
C=CCN1C=C/C(=C\C=C(C#N)C#N)c2ccccc21 | ? | .
CCOC(=O)C1CCCN(c2ccc(NC(=O)c3snc4c(=O)[nH]cnc34)cc2)C1 (configuration not stated) | / | 15.8µM
CSc1nc2cc(Oc3cccc(Cl)c3Cl)c(Cl)cc2[nH]1 | . | 12.6µM
COc1cccc(-c2coc3ccc(Br)cc3c2=O)c1 | . | /
CC(C)C[C@@H](CC(=O)N[C@H](CC(=O)N[C@@H]1CCNC[C@H]1C(=O)N[C@H](CC(=O)N[C@@H](CCC(=O)O)CC(=O)O)CC(C)C)C(C)C)NC(=O)[C@@H]1CNCC[C@H]1N | . | /
Cc1cnc(CNc2nc(-c3ccc(C(=O)N(C)C)cc3)nc3ccccc23)cn1 | . | /
Cc1onc(-c2c(Cl)cccc2Cl)c1C(=O)NN1CCCCCC1 | . | .
O=C1C(=O)N(Cc2ccc(Cl)c(Cl)c2)c2ccccc21 | . | /
Nc1ncnc2c1nc(Br)n2C1O[C@H]2COP(=O)(O)O[C@@H]2C1O (some centres not stated) | . | ?
CCOc1cc(/C=N/N=C(N)N)ccc1OCc1ccc(Cl)cc1 | 32µM | .
O=C(c1cnccn1)N1CCC2(CCCN(c3ccc(-c4ccccc4)cc3)C2)CC1 | . | /
COc1cc2c(cc1OC)-c1cc3cc(OC)c(OC)cc3c(=O)n1CC2 | . | /
Cc1cc2ccccn2c1C(=O)c1ccc(NN)c([N+](=O)[O-])c1 | 25µM | .
O=C(O[C@@H]1Cc2c(O)cc(O)cc2OC1c1ccc(O)c(O)c1)c1cc(O)c(O)c(O)c1 (some centres not stated) | . | /

Source: PubChem
